Source: PubChem BioAssay (several laboratories)
Rows were chosen to be rich in hits. Some 4.7% of all compounds tested hit in one or more screens of this group.
EBV LMP1 NFkB – EBV LMP1-driven NF-kappaB luciferase reporter inhibitors, primary screen, cell-based, luminescence, single point. LMP1-induced NF-kappaB luciferase reporter cells. inhibition, % at 12.5 µM. 0.69% of 350,000 active. AID 504558, 2011; in the data active = inhibition above about 41%;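 note: 0% = neutral control wells and 100% = reference inhibitor control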
TROY signal inh – inhibitors of TROY-driven NF-kB signaling, primary screen, Q293 LMP1-TROYcd cells, NF-kB luciferase, uHTS | 0.98% of 360,000 active | inhibition, % at 10 µM | AID 1347056, 2019 | Q293 LMP1-TROYcd NF-kB luciferase reporter, 4 h;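 active = compounds whose plate-normalised and pattern-corrected inhibition of the luciferase reporter signal at the single screening dose is 50% or more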
HSP90 inh – HSP90 inhibitors, primary screen, cell lysate, luminescence; Heat shock protein HSP 90 (rabbit reticulocyte lysate; luciferase refolding); Rabbit reticulocyte lysate, luciferase refolding luminescence, 3 h; inhibition, % at 5.6 µM; 0.91% of 290,000 active;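 active = inhibition above the screen-wide mean plus 3 SD, computed separately per campaign, cut at about 16% in these data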;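 note: 0% = DMSO wells and 100% = 60 µM geldanamycin wells; inhibitors lower the luminescence because luciferase stays unfolded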
TWEAK-Fn14 inh – inhibitors of TWEAK-Fn14 signaling, primary screen, luciferase reporter cells, uHTS; TWEAK-stimulated Fn14 reporter cells, luciferase luminescence, 8 h; inhibition, % at 10 µM; AID 1159606, 2016; 2% of 360,000 active; in the data active = inhibition above about 50%
HSF1 activator – HSF-1 activators, primary screen, NIH3T3-HGL cells, MG132 stress, luminescence, single point. NIH3T3-HGL HSF-1 luciferase reporter, 8 h; 100% = twice DMSO control signal. activation, % at 9 µM. 1.7% of 300,000 active;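 active = mean replicate activation of at least 50% with a set share of replicates each reaching 50%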;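 note: 0% = median of the neutral control wells and 100% = twice that signal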
HSF1 inh – HSF1 inhibitors in luciferase reporter cells, primary screen, cell-based, NIH3T3, luminescence. NIH3T3-HGL HSE-luciferase, MG132-induced, luminescence 8 h; active compounds read low. activity change, negative = inhibition, % at 7.5 µM (by protocol). 0.77% of 300,000 active. AID 2098, 2009;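 active = more than half of replicate wells show activity change below -50%, luminescence cut by over half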;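 note: luciferase reports HSF-1 transcriptional activity via heat shock element; 0% = median of DMSO wells and -100% = zero luminescence signal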
Active calls of the source: *; ? = inconclusive; nt = no result shown.

SMILES | EBV LMP1 NFkB | TROY signal inh | HSP90 inh | TWEAK-Fn14 inh | HSF1 activator | HSF1 inh
COc1ccccc1/C=C/C=N/n1c(C2CCCCC2)n[nH]c1=S | 11 | 69* | -2 | 34 | 15 | -1
c1ccc(Cn2c(Cn3c(-c4cnccn4)nc4ccccc43)nc3ccccc32)cc1 | nt | -2 | nt | 13 | nt | nt
CC(Oc1ccc(Cl)cc1)C(=O)/C=C/N(C)C (stereo not given) | -7 | -1 | -8 | 1 | 54* | 11
CN(C)S(=O)(=O)N1CCC(Oc2ccc(C(=O)NC3CCOC(C)(C)C3)cc2)CC1 (stereo not given) | 4 | 4 | -1 | -8 | -6 | 0
Cc1cc(C)cc(C(=O)O/N=C(\N)c2ccc(Br)cc2)c1 | -19 | -49 | -2 | -57 | 23 | 8
Clc1cccc(Cl)c1C1Nc2cccc3cccc(c23)N1 | 4 | 25 | 5 | 0 | -7 | -5
CN(Cc1cccc(C(F)(F)F)c1)C(=O)[C@H]1O[C@@H](n2ccc(N)nc2=O)[C@H](O)[C@@H]1O | nt | -17 | nt | -5 | nt | nt
COc1ccc(N(CC(=O)NC2CC3CCC2C3)S(=O)(=O)c2ccc(C)cc2)cc1OC (stereo not given) | 0 | 2 | -2 | 6 | -4 | 2
COc1ccc(C(=O)Cn2c(C(=O)/C=C/c3ccccc3)nc3ccccc32)cc1 | 7 | 11 | 3 | -21 | 341* | 225
Cc1ccc(C)c(N2CCN(CCCNC(=O)Cn3cc4c(n3)CCCCC4)CC2)c1 | 13 | 19 | -5 | 2 | 2 | -8
O=C1C=CC(=O)N1c1ccc(-c2nc3ccccc3o2)cc1 | -2 | -8 | nt | 20 | nt | nt
CCOC(=O)c1c(C)[nH]c(C(=O)OCC(=O)Nc2cc(Cl)ccc2OC)c1C | -1 | 18 | 6 | -15 | 53* | 25
O=C(O)c1ccc(COc2ccc(CO)cc2Cl)cc1 | -8 | -41 | 4 | 16 | -21 | -7
Cc1ccc2c(c1)N(C(=O)CCC(=O)NCc1ccccc1)CC(C)O2 (stereo not given) | -8 | -5 | -3 | 1 | 23 | 7
O=[N+]([O-])c1ccc(N=Nc2ccc(O)c3ccccc23)cc1 | -4 | 33 | nt | 69* | nt | nt
CNc1nc(Nc2ccc(C)cc2C)c2sccc2n1 | nt | 13 | nt | -1 | nt | nt
N#Cc1c(NC(=O)CSc2nc(N)cc(=O)[nH]2)sc2c1CCCCCC2 | 3 | 13 | -1 | 16 | nt | nt
O=C(COc1ccc(Br)cc1Br)NC(=O)NC1CCCC1 | -25 | -10 | -1 | -28 | 3 | -3
O=C(NNC(=S)Nc1cccc(C(F)(F)F)c1)c1cccc(Cl)c1 | 7 | 36 | -3 | 62* | 18 | 2
N#C/C(=C/Nc1ccccc1)c1ccsc1 | -5 | -23 | 2 | 6 | 17 | 9
CC(C)[N+](C)(CCOC(=O)C1c2ccccc2Oc2ccccc21)C(C)C | 81* | 5 | 2 | 0 | -4 | 3
COc1ccc2cc(C(=O)NCc3ccccc3)c(=Nc3ccc(C(=O)O)cc3)oc2c1 | -7 | -46 | 1 | 59* | -56 | ?
C=CCN(C(=O)CCc1ccccc1OC)c1nc(-c2ccc(S(C)(=O)=O)cc2)cs1 | -5 | 18 | 11 | 21 | 58* | 15
Cc1cc(C)nc(/N=C(\N)Nc2ccc3c(c2)OCCO3)n1 | -4 | 21 | -3 | -14 | -60 | -54*
Cc1cc(C)nc(SCC(=O)NC2=NN=C(c3ccc(Br)cc3)CS2)n1 | -19 | 13 | 6 | 46 | -55 | -45
SMILES | EBV LMP1 NFkB | TROY signal inh | HSP90 inh | TWEAK-Fn14 inh | HSF1 activator | HSF1 inh
NC(=Nc1c([N+](=O)[O-])cnc2ccccc12)N1CCOCC1 | nt | 4 | nt | 4 | nt | nt
CCCCN1C(=O)C(CC(=O)NC(c2ccccc2)c2ccccc2)CC(C(=O)N2CCCCCC2)=C1C (stereo not given) | nt | 1 | nt | 1 | nt | nt
CCOc1ccccc1NC(=O)c1cccc(NC(=O)c2ccco2)c1 | 3 | -15 | -1 | 88* | -7 | -4
CC1=C(C(=O)N(C)C)CC(CC(=O)NCC2CCCCC2)C(=O)N1Cc1ccc(F)cc1 (stereo not given) | nt | 1 | nt | 4 | nt | nt
COc1cc(/C=C(\C#N)c2nc3ccc(C)cc3[nH]2)c([N+](=O)[O-])cc1OC | 7 | -16 | 3 | -11 | 64* | 21
CC(C)NC(=O)NS(=O)(=O)c1cnccc1N1CCCCC1 | 10 | 0 | 0 | -1 | 51* | 27
CCCNC(=O)NS(=O)(=O)c1ccc(Cl)cc1 | 58* | -3 | -2 | 2 | 3 | -5
Cc1ccc(NC(=O)c2cc(=O)c3ccccc3o2)cc1S(=O)(=O)N1CCCCC1 | 2 | 57* | 3 | -18 | 10 | -5
CC(=O)CC1c2cc(F)ccc2C=C(c2ccsc2)N1c1ccc(C#CC2(O)CCCCC2)cc1 (stereo not given) | nt | -13 | nt | 57* | nt | nt
O=C(CN1C(=O)c2ccccc2S1(=O)=O)N1CCN(c2ccccc2F)CC1 | -3 | -28 | 1 | 9 | 1 | -6
Cc1ccc(-n2cc(CN3CCNC(=O)CC3)c(-c3cccc(C)c3)n2)cc1 | 0 | -22 | -2 | 10 | nt | nt
COc1ccc2cc3cc(C(=O)NCCN4CCN(c5ccccc5F)CC4)oc3nc2c1 | 21 | 60* | 1 | 67* | 1 | -2
CN1CCN(C(=O)C2=C[C@H](C3CC3)C[C@H](OCc3ccc(CO)cc3)O2)CC1 | -10 | 1 | nt | 7 | 13 | 0
Cc1ccc(S(=O)(=O)N2CCOCC2)cc1NC(=O)c1cc2c(s1)CCC2 | 3 | 16 | 2 | 15 | 1 | -2
COc1ccccc1-c1csc(C(O)c2ccc(F)cc2)n1 (stereo not given) | nt | -15 | nt | -10 | nt | nt
CC(C)(C)c1[nH]ncc1[N+](=O)[O-] | -8 | -5 | -4 | -5 | 52* | 9
CCn1c(SCC(=O)Nc2nc3ccccc3s2)nc2c(c1=O)SC(C)C2 (stereo not given) | nt | nt | -2 | nt | 28 | 4
COC(=O)Cn1c(=O)c2c(nc3n2CC(C)CN3CCc2ccccc2)n(C)c1=O (stereo not given) | 14 | 12 | -5 | 36 | 63* | 18
O=[N+]([O-])c1cccc(C=NNC(=S)NC23CC4CC(CC(C4)C2)C3)c1 | -8 | 60* | nt | 11 | -17 | -17
CCOC(=O)[C@]12CCC=C1N(Cc1ccccc1)C(=O)[C@H](CC(=O)N1CCN(C(=O)c3ccco3)CC1)C2 | nt | -13 | nt | 12 | nt | nt
Cc1cc(OCC(=O)Nc2cnn(CCCC(=O)O)c2)ccc1Cl | 59* | 16 | 1 | -4 | 5 | 4
